Our source for the cytotoxicity call values is the antibiotic and cytotoxicity screens of Wong et al. (2023).

Molecules are shown by their SMILES. Among all 39,000 compounds or so, about 3,300 (8.5%) were called active. For the sample, actives were picked, then their nearest neighbours and some compounds at random.

In the test the test system is HepG2. Briefly: cytotoxicity call (relative viability < 0.9). The settings on record: 10 µM.
Take `Cc1noc(C)c1S(=O)(=O)Nc1ccc2c(c1)CC(=O)N([C@@H](C)CO)C[C@H](C)[C@@H](CN(C)Cc1ccc(C(=O)O)cc1)O2`: the cytotoxicity call was “inactive”. Regarding `C[C@@H]1CN([C@H](C)CO)C(=O)c2cc(NS(=O)(=O)c3cn(C)cn3)ccc2O[C@H]1CN(C)CC1CCCCC1`, the cytotoxicity call is “inactive”.

`COc1ccc(S(=O)(=O)Nc2ccc3c(c2)C(=O)N([C@@H](C)CO)C[C@@H](C)[C@H](CN(C)C(=O)C2CCCCC2)OCCCC[C@@H](C)O3)cc1`: the cytotoxicity call was “inactive”. The value for `C[C@@H]1CN([C@H](C)CO)C(=O)c2cc(NC(=O)Nc3ccc(C(F)(F)F)cc3)ccc2O[C@@H]1CN(C)Cc1ccc2c(c1)OCO2` was “active”; that for `COc1ccc(-c2cnc3c(c2)C(=O)N([C@H](C)CO)C[C@H](C)[C@@H](CN(C)C(=O)Cc2ccncc2)O3)cc1` was “inactive”. `COc1ccc(CN(C)C[C@H]2OCCCC[C@H](C)Oc3ccc(NC(=O)Nc4ccc(OC)cc4)cc3C(=O)N([C@@H](C)CO)C[C@@H]2C)cc1`: the cytotoxicity call was “active”. For the molecule `COCC(=O)N1C[C@@H](C)[C@H](OC)CN(C)C(=O)c2ccc(NC(=O)c3ccc(F)cc3)cc2OC[C@H]1C`, the cytotoxicity call is “inactive”. The value for `C[C@@H]1CCCCO[C@@H](CN(C)S(=O)(=O)c2ccc(Cl)cc2)[C@@H](C)CN([C@@H](C)CO)C(=O)c2cc(NC(=O)Nc3ccc4c(c3)OCO4)ccc2O1` was “inactive”; that for `CN1CCN(C(=O)C[C@@H]2CC[C@H]3[C@@H](COC[C@@H](O)CN3S(=O)(=O)c3cccc(Cl)c3)O2)CC1` was “inactive”. For `COCCNCCn1cnc2c1c(=O)[nH]c(=O)n2C`, the cytotoxicity call is “inactive”. For `Cc1noc(C)c1NC(=O)N(C)C[C@@H]1OCCCC[C@H](C)Oc2ccc(NC(=O)c3ccccc3)cc2C(=O)N([C@@H](C)CO)C[C@H]1C`, the cytotoxicity call is “inactive”. For the molecule `CCOC(=O)/C(C#N)=C1/C=CN(C)C=N1`, the cytotoxicity call is “active”. Take `C[C@H]1CCCCO[C@H](CN(C)C(=O)C2CCCCC2)[C@@H](C)CN([C@@H](C)CO)C(=O)c2cc(NS(=O)(=O)c3ccc(F)cc3)ccc2O1`: the cytotoxicity call was “inactive”. The value for `C[C@H](CO)N1C[C@H](C)[C@H](CN(C)Cc2ccc(-c3ccccc3)cc2)Oc2c(NS(=O)(=O)c3ccc(Cl)cc3)cccc2C1=O` was “inactive”. The value for `C[C@H](CO)N1C[C@H](C)[C@@H](CN(C)S(=O)(=O)c2ccc(Cl)cc2)Oc2ccc(NC(=O)Nc3ccc(C(F)(F)F)cc3)cc2CC1=O` was “active”; that for `COc1ccc(OCc2c(-c3ccccc3)nnn2CC(=O)NS(=O)(=O)c2cccc(C#N)c2)cc1` was “inactive”. On to `C[C@@H]1CN([C@@H](C)CO)S(=O)(=O)c2ccc(-c3ccc(C(=O)N(C)C)cc3)cc2O[C@H]1CN(C)C(=O)C1CCC1`, for which the cytotoxicity call was “inactive”.

For the molecule `COCCOC(=O)N1C(=O)[C@@]2(c3cc(C#Cc4ccc(OC)cc4)ccc31)[C@H](c1ccc(OCCO)cc1)N1[C@H](c3ccccc3)[C@H](c3ccccc3)OC(=O)[C@H]1[C@@H]2C(=O)NC[C@H](O)c1ccccc1`, the cytotoxicity call is “inactive”. The value for `C[C@@H]1CCCCO[C@@H](CN(C)C(=O)Nc2ccc(F)cc2)[C@H](C)CN([C@@H](C)CO)C(=O)c2cc(NC(=O)Nc3ccccc3)ccc2O1` was “inactive”; that for `COc1ccc(NC(=O)N(C)C[C@@H]2Oc3ncc(C#C[C@@H](C)O)cc3C(=O)N([C@@H](C)CO)C[C@@H]2C)cc1` was “inactive”; that for `CC(C)NC(=O)N(C)C[C@H]1Oc2ccc(NC(=O)C3CCCCC3)cc2C(=O)N([C@@H](C)CO)C[C@@H]1C` was “inactive”. For the molecule `C[C@@H]1CN([C@H](C)CO)C(=O)c2cccc(NS(=O)(=O)c3cn(C)cn3)c2O[C@H]1CN(C)Cc1ccc2c(c1)OCO2`, the cytotoxicity call is “inactive”.

As for `COc1ccc(CN(C)C[C@H]2OCCCC[C@H](C)Oc3ccc(NS(=O)(=O)c4ccc(Cl)cc4)cc3C(=O)N([C@H](C)CO)C[C@H]2C)cc1`, the cytotoxicity call was “inactive”. With `Cc1noc(C)c1NC(=O)Nc1ccc2c(c1)CC(=O)N([C@H](C)CO)C[C@@H](C)[C@@H](CN(C)Cc1ccc(C(F)(F)F)cc1)O2`, the cytotoxicity call was “inactive”.

Take `Cc1noc(C)c1S(=O)(=O)N(C)C[C@H]1OCCCC[C@@H](C)Oc2ccc(NC(=O)Nc3ccccc3)cc2C(=O)N([C@@H](C)CO)C[C@@H]1C`: the cytotoxicity call is “active”. The value for `COC(=O)c1c2oc(c1C(=O)OC)C(=O)N[C@H](Cc1ccccc1)Cn1cc(nn1)CNC(=O)[C@@H](Cc1ccccc1)NC(=O)N[C@@H](CO)CC2` was “inactive”; that for `C[C@@H]1CCCCO[C@H](CN(C)C(=O)Nc2ccc(C(F)(F)F)cc2)[C@H](C)CN([C@@H](C)CO)C(=O)c2cc(NC(=O)C3CCCCC3)ccc2O1` was “inactive”; that for `C[C@@H]1CCCCO[C@@H](CN(C)C(=O)Nc2cccc3ccccc23)[C@@H](C)CN([C@H](C)CO)C(=O)c2cc(NS(=O)(=O)c3ccc(Cl)cc3)ccc2O1` was “inactive”. Turning to `CN1CCN(C(=O)C[C@H]2CC[C@H]3[C@@H](COC[C@H](O)CN3Cc3ccc(Oc4ccccc4)cc3)O2)CC1`, the cytotoxicity call was “inactive”. For the molecule `CN[C@@H]1[C@@H](O)[C@@H](O[C@@H]2[C@@H](O)[C@H](O[C@H]3OC(CN)=CC[C@H]3N)[C@@H](N)C[C@H]2N)OC[C@]1(C)O`, the cytotoxicity call is “inactive”.

As to `C[C@H](CO)N1C[C@H](C)[C@@H](CN(C)Cc2ccc(C(=O)Nc3ccccc3N)cc2)Oc2c(NC(=O)Nc3ccccc3)cccc2C1=O`, the cytotoxicity call was “inactive”. For `Cc1noc(C)c1NC(=O)N(C)C[C@H]1OCCCC[C@@H](C)Oc2ccc(NC(=O)Cc3ccccc3)cc2C(=O)N([C@H](C)CO)C[C@@H]1C`, the cytotoxicity call was “inactive”. On to `COc1ccc(-c2cc(=O)c3c(OC)c(OC)c(OC)cc3o2)cc1OC`, for which the cytotoxicity call was “inactive”. As for `CC(C)OC(=O)[C@H](C)N[P@](=O)(OC[C@H]1O[C@@H](n2ccc(=O)[nH]c2=O)[C@@](C)(O)[C@@H]1O)Oc1ccccc1`, the cytotoxicity call was “inactive”. The value for `O=C([C@@H]1N[C@@H]2c3ccc(-c4ccc(F)cc4)c(=O)n3C[C@@H]2[C@H]1CO)N1CCOCC1` was “inactive”; that for `CO[C@@H]1CN(C)C(=O)c2cc(NS(=O)(=O)CC(F)(F)F)ccc2OC[C@@H](C)N(Cc2ccccn2)C[C@@H]1C` was “inactive”. Regarding `Cc1ccc(S(=O)(=O)N(C)C[C@H]2OCCCC[C@H](C)Oc3ccc(NS(=O)(=O)c4ccc(F)cc4)cc3C(=O)N([C@@H](C)CO)C[C@H]2C)cc1`, the cytotoxicity call is “inactive”. As to `Cn1cc(CN2CCC3(CC2)CNC(=O)CO3)cn1`, the cytotoxicity call is “inactive”. As to `Cc1ccc(S(=O)(=O)N(C)C[C@H]2Oc3ccc(NC(=O)c4ccncc4)cc3C(=O)N([C@H](C)CO)C[C@@H]2C)cc1`, the cytotoxicity call was “inactive”.

`CO[C@@H]1CN(C)C(=O)c2cc(NC(=O)Nc3ccccc3F)ccc2OC[C@H](C)N(CCC(F)(F)F)C[C@@H]1C`: the cytotoxicity call is “inactive”.
